INHIBITION data for 105 molecules are collected here from ChEMBL document CHEMBL4513216, “Probing the Open Global Health Chemical Diversity Library for Multistage-Active Starting Points for Next-Generation Antimalarials” (ACS Infect Dis, 2020).

Among all 69,000 compounds or so, about 8,600 (12%) showed an effect of 50% or more. For the sample, strong results were picked, then their nearest neighbours and some compounds at random.

In the assay the test system is Plasmodium berghei. Description: Screen against P. berghei liver stage (PbLuc), transformed with Luciferase, at 10uM. The assay is classed as functional, HepG2. The settings on record: tested at 10 uM.
On to `Oc1cc(C2CCCCN2C2CCCC2)nc(-c2cccnc2)n1` (stereo not given), for which the INHIBITION was 15.5%.
The value for `CC(C)Oc1ncccc1CNC(=O)c1cc(C2CC2)on1` was 11.9%; that for `CCOC(=O)N1CCc2ccccc2C12CCNCC2` was 50.4%; that for `CC1c2ncc(Cn3cccn3)n2CCN1Cc1ccc(F)cc1` (stereo not given) was 54.8%.
The value for `OC1CCN(C2CCN(c3ccc(Cn4ccnc4)cn3)CC2)CC1` was 24.4%.
Take `Cc1cc(Cc2ccc(F)cc2)cc(C2CCCNC2)n1` (stereo not given): the INHIBITION is given as 32.3%.
In the case of `CNC(=O)[C@@]12CCO[C@@H]1CCN(Cc1ccc3c(c1)OCO3)C2`, the INHIBITION turned out to be 3.69%.
Consider `CN1CCN(C(=O)N2C[C@@H]3CC[C@H]2CN(Cc2ccccc2)C3)CC1`, for which the INHIBITION turned out to be 30.9%.
For the molecule `COc1ccc(CC(=O)NC2(C#N)CCOCC2)c(Cl)c1`, the INHIBITION worked out at -8.4%.
As for `CS(=O)(=O)N1CCc2c(cccc2NC(=O)Nc2ccccn2)C1`, the INHIBITION is listed as 19.2%.
On to `Nc1cc(CC2COc3ccccc3C2)ccn1` (stereo not given), for which the INHIBITION is 57.9%.
`CC(C)(CO)Nc1ccc(-c2nc(-c3ccccc3F)no2)cn1`: the INHIBITION was 91.3%.
`CC(=O)N1CCC(Cc2ccc(-c3ccnn3C)nc2)CC1`: the INHIBITION came out at 9.45%.
Take `CC(C)c1ccc(OCCC(=O)N2CCC(C(=O)N(C)C)CC2)cc1`: the INHIBITION was -37.55%.
With `O=C(NC1CC1)[C@@H]1CCO[C@@H]2CCN(CC3CCC3)C[C@H]21`, the INHIBITION is 61.1%.
As to `Cc1noc(C)c1-c1n[nH]c2c1CN(S(=O)(=O)c1cccnc1)CC2`, the INHIBITION is 23.3%.
In the case of `O=C(c1cc2cccc(F)c2[nH]1)N1C[C@@H](O)[C@H](N2CCOCC2)C1`, the INHIBITION is -9.08%.
Consider `NC(=O)COc1ccc(CN2CCC3(CC2)[C@H](O)C[C@@H]3O)cc1Cl`, for which the INHIBITION is on record as 28.7%.
Turning to `O=C(Cc1ccccn1)NCC1OCCc2cn(CC3CC3)nc21` (stereo not given), the INHIBITION is 3.25%.
As to `O=C1C[C@H]2[C@@H](CCN2C(=O)Cc2cccs2)N1Cc1cccnc1`, the INHIBITION came to 24.9%.
On to `O=C(Nc1ccc(-n2cccn2)cc1)N1CCC(O)C1` (stereo not given), for which the INHIBITION is recorded as 42.3%.
Take `O=C(c1cc2c(s1)CCCC2)N1CCCC1Cn1cccn1` (stereo not given): the INHIBITION was 0.411%.
Regarding `COc1ccc(C(O)CN2CC(n3cc(C)cn3)C2)cc1` (stereo not given), the INHIBITION was found to be 57.2%.
Take `CC(=O)N1Cc2ccccc2C[C@H]1C(=O)N(C)CCc1ccccn1`: the INHIBITION worked out at 58.1%.
`CNC(=O)c1csc(-c2cccnc2)n1`: the INHIBITION was -17.2%.
As to `Cc1ccccc1N1CCN(C(=O)c2cnc(C3CC3)nc2)C(C)C1` (stereo not given), the INHIBITION is on record as 43%.
Take `Nc1nccc(C2CCN(CC3CC3)C2)n1` (stereo not given): the INHIBITION was 20.2%.
Take `COc1ccc(CC(=O)N2C[C@H]3CN(Cc4ccccn4)C[C@H]3C2)cc1`: the INHIBITION is on record as 18.6%.
Turning to `CCn1nnc2c1C(COC)CN(Cc1ccco1)C2` (stereo not given), the INHIBITION is given as -30.1%.
Turning to `Cc1cc(CC2COc3ccccc3C2)cnc1N` (stereo not given), the INHIBITION was 75.1%.
In the case of `CNC(=O)N1CCC2(CC1)CN(C(C)C)Cc1cc(F)ccc12`, the INHIBITION is recorded as 42.3%.
As for `Cc1csc(N2CCCN(C(=O)c3ccoc3C)CC2)n1`, the INHIBITION is on record as 15.3%.
`Cn1nc(C2CNCCO2)cc1CCOc1ccc(Cl)cc1` (stereo not given): the INHIBITION is 16.5%.
For `Cc1cc(C(=O)NCCc2nc3c(s2)CCCC3)n(C)n1`, the INHIBITION came to 68%.
The value for `O=C(CC1CC1)N1CCC2(CC1)CN(c1cccnc1)C(=O)CO2` was 30.3%; that for `CS(=O)(=O)c1cccc(C(N)c2ccc(Cl)cc2)c1` (stereo not given) was -53.2%.
The value for `Cc1ccc(C)c(C(=O)N2CCOC(CCN(C)C)C2)c1` (stereo not given) was 37.6%.
The value for `N[C@H]1c2ccccc2C[C@@H]1NC(=O)C1CCN(Cc2ccco2)CC1` was -13.6%; that for `Cc1nnsc1C(=O)N1CC(c2nc3ccccc3[nH]2)C1` was 49.4%; that for `CCN1CCC(c2nc3ccc(NC(C)C)cn3n2)CC1` was 26.4%.
`CN(C)c1ncc(CN2CCCC(Nc3ccc4c(c3)OCCO4)C2)s1` (stereo not given): the INHIBITION was -0.217%.
As for `Fc1ccc(CN2CCCC(c3nnc(-c4cnccn4)o3)C2)cc1F` (stereo not given), the INHIBITION is on record as 58.6%.
The value for `CC(C)Oc1ncccc1CNC(=O)c1ccccn1` was -48.4%.
Turning to `Fc1cnc(N2C[C@@H]3COC[C@]3(COc3ccccn3)C2)nc1`, the INHIBITION amounted to 43.1%.
For the molecule `CC(C)Nc1cccc(CC2CCN(C)C2)n1` (stereo not given), the INHIBITION is recorded as -52.6%.
For the molecule `O=C(NC1COC2(CCN(Cc3cccs3)CC2)C1)c1ccccn1` (stereo not given), the INHIBITION came out at 20.9%.
On to `CC(C)CC(C)N(C)Cc1nnc(-c2ccco2)o1` (stereo not given), for which the INHIBITION was -17.5%.
Consider `CC(=O)N1CCO[C@@H]2CN(C(=O)c3ccc4ncccc4c3)CC[C@@H]2C1`, for which the INHIBITION is recorded as 49.1%.
On to `Cc1noc([C@H]2C[C@H]3OCC[C@H]3N(S(C)(=O)=O)C2)n1`, for which the INHIBITION was -31.3%.
The value for `Cc1cc(C(=O)NCC2CCC3(CC2)OCCO3)[nH]n1` was 41.4%.
Take `Cn1cc(CN2CCC3(CC2)CCN(C(=O)c2cscn2)C3)cn1`: the INHIBITION is 38.5%.
With `O=C(Cn1cc(-c2ccccc2)ncc1=O)Nc1nnc[nH]1`, the INHIBITION is listed as 13%.
The value for `CC(C)Cn1cc(NCc2cscn2)cn1` was -24.5%; that for `O=C(Cc1cccs1)N1CCn2cc(Cn3cccn3)nc2C1` was -2.72%; that for `O=C(CN1CCCC1)Nc1c2c(cc3c1CCC3)CCC2` was -3.47%.
The value for `Cn1cncc1-c1nnc([C@H]2CCN(CC(C)(C)C)C2)o1` was 57.4%.
Take `COc1cc2c(cc1CNC(=O)C(C)n1ccnc1C(C)C)OCCO2` (stereo not given): the INHIBITION was 42.3%.
`CN(C)C(=O)CN1CCCN(CC2CCOc3ccccc3C2)CC1` (stereo not given): the INHIBITION is on record as 75.2%.
Take `Fc1cc(Oc2ccc(C(F)(F)F)cn2)cc(F)c1CN1CCCC1`: the INHIBITION is 78.9%.
Consider `Cc1sc(-c2ccco2)nc1C(=O)N1CCCC1Cn1cccn1` (stereo not given), for which the INHIBITION was 34.7%.
The value for `O=C(c1csc(I)c1)N1CCc2c(ncn2C2CC2)C1` was 76%.
The value for `CC(=O)N1[C@H](CN(C)C)C[C@@H]2CN(C(=O)c3cccn3C)CC[C@@H]21` was -9.74%; that for `O=S(=O)(c1cccs1)N1CCCn2cnc(CN3CCCC3)c2C1` was -11.9%; that for `COc1ccc(C(=O)N2CCOCC2c2ccc(C)o2)cc1` (stereo not given) was 68%.
With `CC(=O)NCCC(Cc1ccccc1)c1ccco1` (stereo not given), the INHIBITION is on record as -24.6%.
In the case of `Cc1cc(C)c(CNC(=O)C2COc3ccccc3C2)c(=O)[nH]1` (stereo not given), the INHIBITION stood at 32.9%.
Consider `COc1ccc(F)c(CN2CCCC(O)(CNCc3ncc[nH]3)C2=O)c1` (stereo not given), for which the INHIBITION is recorded as 33.2%.
On to `COc1ccccc1-c1ccc(NCc2cn3c(n2)SCC3)nn1`, for which the INHIBITION was 9%.
The value for `c1coc(CN2C[C@@H]3CCCO[C@@H]3[C@H](N3CCCC3)C2)c1` was 24.5%; that for `O=c1c(NCc2ccccn2)c(NCC(O)CN2CCOCC2)c1=O` (stereo not given) was 50.8%; that for `CCNc1nc(C)c(C(=O)N2CCC(C(O)Cc3ccccc3)CC2)s1` (stereo not given) was 53.9%.
In the case of `Cc1ccc(CN2CC[C@H]3OCC[C@@H](C(=O)NC4CC4)[C@@H]3C2)o1`, the INHIBITION was 23.9%.
Regarding `CC(NCC(=O)N(C)C1CC1)c1ccc(S(C)(=O)=O)c(F)c1` (stereo not given), the INHIBITION is recorded as 34.7%.
In the case of `Cc1nc(C2CCNCC2)cc(N2CCOc3ccccc3C2)n1`, the INHIBITION is listed as -55.1%.
As to `Nc1cc2c(nn1)CCN(C(=O)c1cccc3c1OCCO3)C2`, the INHIBITION is given as 44.2%.
For `Cc1nc(NC(=O)c2c3c(nn2C2CCS(=O)(=O)C2)CCC3)sc1C` (stereo not given), the INHIBITION was determined as -14.9%.
In the case of `COc1ccc(N2CCC(N3CCOC(C(F)(F)F)C3)CC2)cc1` (stereo not given), the INHIBITION is reported as -25.2%.
The value for `Cc1ncsc1C(=O)NCCCN1CCCCCC1=O` was -21.2%; that for `COCc1cc(O)nc(C2CCCN(Cc3ccc(OC)cc3)C2)n1` (stereo not given) was 61.9%.
On to `Cc1noc(C)c1CNCC1COCc2c(-c3ccoc3)nnn2C1` (stereo not given), for which the INHIBITION was -16.9%.
For `O=C(N1CCOCC1)[C@@]12CCO[C@@H]1CCN(C1CCCCC1)C2`, the INHIBITION is reported as 0.542%.
Take `O=C(c1cc(=O)c(OCc2ccccc2F)co1)N1CCCC1`: the INHIBITION is -51.9%.
`CCCS(=O)(=O)N1CCOCC2(CCN(c3ccccn3)C2)C1` (stereo not given): the INHIBITION amounted to 20.5%.
For `COc1cc(CNCC(C)O)cc(Cl)c1OCc1ccc(C)cc1` (stereo not given), the INHIBITION is recorded as 52.2%.
On to `c1cnc(NC2COC3(CCN(Cc4ccoc4)CC3)C2)nc1` (stereo not given), for which the INHIBITION stood at 3.25%.
Consider `CN(CC(=O)N1CCCCC1Cn1cccn1)C1CC1` (stereo not given), for which the INHIBITION was -79.3%.
The value for `Fc1ccc(NCc2nnsc2Cl)c(OC(F)F)c1` was 47.4%; that for `CN(Cc1ccccc1)CC1(O)CCCN(CCC2CCCCC2)C1=O` (stereo not given) was 63.7%; that for `CN(CCc1ccccn1)C(=O)CCC1CCCN(c2ncccn2)C1` (stereo not given) was 16.1%.
For `Nc1ncccc1C(=O)NCc1ccc(Br)cc1`, the INHIBITION was -26.3%.
In the case of `CCNC(=O)c1cccc(CNC(=O)c2cnc(C(C)(C)C)s2)c1`, the INHIBITION is -6.94%.
On to `COC(=O)c1cc(OCC2CCC2)cc(C(=O)NCC(C)(C)O)c1`, for which the INHIBITION is given as 40.2%.
Regarding `CN(Cc1nnc2n1CCC2)C(=O)c1ccc2c(c1)OCO2`, the INHIBITION was found to be 16.8%.
The value for `CSCCC(Nc1nc(C)cc(C)n1)C(=O)NC1CC1` (stereo not given) was -15.4%.
The value for `CCc1ccc(C(=O)NC2CCCN(c3ccn(C)n3)C2=O)o1` (stereo not given) was 20.3%.
For the molecule `c1nc(C2CCCCO2)ncc1CN1CCOCC1` (stereo not given), the INHIBITION was 0.696%.
On to `Cc1nc(CN2CCCC(NCc3cnn(C)c3)C2)no1` (stereo not given), for which the INHIBITION was -10.6%.
For `CS(=O)(=O)Cc1nc(CN2CC=C(c3ccccc3)CC2)cs1`, the INHIBITION was found to be 27.6%.
`O=C(NCc1cnc2n1CCN(CC1CCOCC1)C2)c1ccno1`: the INHIBITION turned out to be 50.3%.
On to `CN(C)Cc1ccc(N2CCN(CCOCC(F)(F)F)CC2)nc1`, for which the INHIBITION is listed as 33.4%.
The value for `O=C(c1nnn(-c2ccc(Cl)cc2)n1)N(CCO)Cc1ccccc1` was -23.5%.
As for `COc1ccc(-n2cc3nc(N)[nH]cc-3c2=O)cc1`, the INHIBITION is recorded as 28.4%.
For `CCn1c(C2CCNCC2)nn(Cc2ccc(C(=O)NC)o2)c1=O`, the INHIBITION is 52.1%.
The value for `CCC(=O)N1CC[C@@H]2[C@H](CC1)N(Cc1cccc(C)n1)CCS2(=O)=O` was 2.4%; that for `COc1ccccc1C(=O)NC(C)CC(=O)O` (stereo not given) was 51.3%.
